Data on ten molecules can be found in PubChem BioAssay (NCI).

The panel holds about 79,000 compounds, 15% with a hit somewhere; the sample as a whole holds those more often. Unmarked numbers belong to inactive results. The source made the active and inactive calls. Rule as the data show it: active = growth inhibition above about 70%; inactive = the rest.

Assay [1] in a line: NCI Yeast Anticancer Drug Screen. Data for the rad50 strain (AID 155).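 Also: 0% = growth of vehicle-only cultures of the same strain.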 Particulars: S. cerevisiae rad50 strain growth inhibition, active compounds read high. In a few lines: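 Relative growth inhibition (compound vs vehicle) was measured in yeast with a defined repair-gene alteration.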
A short description of assay [2]: NCI Yeast Anticancer Drug Screen. Data for the mec2-1 strain (AID 157). Particulars: S. cerevisiae mec2-1 strain, active compounds read high. In outline:
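Cells of the genetically defined mec2-1 yeast strain are incubated with test compound. Inhibition of growth is calculated against vehicle-treated controls.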

Assay [3] in a line: NCI Yeast Anticancer Drug Screen. Data for the sgs1 mgt1 strain (AID 161).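 Also: 0% = growth of cultures given vehicle only.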 Particulars: S. cerevisiae sgs1 mgt1 strain, active compounds read high. In a few lines: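 Read-out: growth inhibition vs vehicle controls. Cells: mutant yeast strain deficient in DNA damage repair.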
A short description of assay [4]: NCI Yeast Anticancer Drug Screen. Data for the cln2 rad14 strain (AID 165).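 Also: 0% = growth equal to vehicle treated cultures.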 To be noted: S. cerevisiae cln2 rad14 strain, active compounds read high. In outline:
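The screen exposed genetically defined yeast (cln2 rad14) to test compounds and scored growth inhibition relative to vehicle-treated controls.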

Assay [5] is described as follows: NCI Yeast Anticancer Drug Screen. Data for the bub3 strain (AID 167). To be noted: S. cerevisiae bub3 mutant strain, active compounds read high. In a few lines:
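Screening used yeast with an engineered genetic alteration affecting cell cycle control. Compound-exposed cultures were compared with vehicle cultures, and reduced growth was taken as inhibition.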

Assay [6] in a line: NCI Yeast Anticancer Drug Screen. Data for the mlh1 rad18 strain (AID 175). To be noted: S. cerevisiae mlh1 rad18 strain growth inhibition, active compounds read high. In outline:
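Compound-treated yeast growth, normalised to vehicle controls. Strain bears defined DNA repair mutations.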

The mark [7] stands for this setting: at 5.0 µM (retest, dose inferred, filed as 0.5).
Where [8] appears, read: at 50.0 µM (retest, dose inferred, filed as 5.0).

In the case of `O=C1NC(=O)/C(=C/C=C/c2ccccc2)S1`, the growth inhibition is 19% in assay [1] (setting [7]); 91% (active) in assay [1] (setting [8]); 40.9% in assay [1] (at 50.0 µM); 13% in assay [2] (setting [7]); 73% (active) in assay [2] (setting [8]); 25.9% in assay [2] (at 50.0 µM). In addition, the growth inhibition in assay [3] (setting [7]) is 25%; in assay [3] (setting [8]), 98% (active); in assay [3] (at 50.0 µM), 47.8%; in assay [4] (setting [7]), 27%; in assay [4] (setting [8]), 63%; in assay [4] (at 50.0 µM) it was 77.4% (active). The growth inhibition in assay [5] (setting [7]) is 61%; in assay [5] (setting [8]), 99% (active); in assay [5] (at 50.0 µM), 48.1%; in assay [6] (setting [7]), 26%; in assay [6] (setting [8]) it was 94% (active); in assay [6] (at 50.0 µM) it was 90.2% (active).
In the case of `Cc1cc(C(C)(CC(C)C)c2ccc(O)c(C)c2)ccc1O`, the growth inhibition in assay [1] (setting [7]) is 99% (active); in assay [1] (setting [8]), 99% (active); in assay [1] (at 50.0 µM) it was 91.1% (active); in assay [2] (setting [7]), 98% (active); in assay [2] (setting [8]), 99% (active); in assay [2] (at 50.0 µM) it was 93% (active). The growth inhibition in assay [3] (setting [7]) was 97% (active); in assay [3] (setting [8]), 98% (active); in assay [3] (at 50.0 µM) it was 93.2% (active); in assay [4] (setting [7]) it was 68%; in assay [4] (setting [8]), 98% (active); in assay [4] (at 50.0 µM) it was 92.5% (active). The growth inhibition was 98% (active) in assay [5] (setting [7]); 97% (active) in assay [5] (setting [8]); 91.4% (active) in assay [5] (at 50.0 µM); 100% (active) in assay [6] (setting [7]); 100% (active) in assay [6] (setting [8]); 91.3% (active) in assay [6] (at 50.0 µM).
With `Clc1cccc(N2CCN(c3c4c(nc5ccccc35)CCCCC4)CC2)c1`, the growth inhibition is 81% (active) in assay [1] (setting [7]); 94% (active) in assay [1] (setting [8]); 93% (active) in assay [1] (at 50.0 µM); 93% (active) in assay [2] (setting [7]); 99% (active) in assay [2] (setting [8]); 95.5% (active) in assay [2] (at 50.0 µM). In addition, the growth inhibition in assay [3] (setting [7]) was 87% (active); in assay [3] (setting [8]), 96% (active); in assay [3] (at 50.0 µM) it was 95.2% (active); in assay [4] (setting [7]) it was 28%; in assay [4] (setting [8]), 89% (active); in assay [4] (at 50.0 µM), 93.2% (active). The growth inhibition in assay [5] (setting [7]) was 73% (active); in assay [5] (setting [8]), 93% (active); in assay [5] (at 50.0 µM), 92.1% (active); in assay [6] (setting [7]) it was 92% (active); in assay [6] (setting [8]), 95% (active); in assay [6] (at 50.0 µM), 93.9% (active).
For the molecule `CC(C)C(=O)NNc1ccccc1`, the growth inhibition in assay [1] (setting [7]) is 28%; in assay [1] (setting [8]) it was 77% (active); in assay [1] (at 50.0 µM), 93.1% (active); in assay [2] (setting [7]), 1%; in assay [2] (setting [8]), 57%; in assay [2] (at 50.0 µM), 34.2%. The growth inhibition was 18% in assay [3] (setting [7]); 70% (active) in assay [3] (setting [8]); 87.2% (active) in assay [3] (at 50.0 µM); 15% in assay [4] (setting [7]); 67% in assay [4] (setting [8]); 93.2% (active) in assay [4] (at 50.0 µM). Besides, the growth inhibition was 21% in assay [5] (setting [7]); 95% (active) in assay [5] (setting [8]); 70.4% (active) in assay [5] (at 50.0 µM); 39% in assay [6] (setting [7]); 92% (active) in assay [6] (setting [8]); 83.2% (active) in assay [6] (at 50.0 µM).
Take `Oc1cc2ccccc2c2ccccc12`: the growth inhibition in assay [1] (setting [7]) is 0%; in assay [1] (setting [8]), 93% (active); in assay [1] (at 50.0 µM), 99.2% (active); in assay [2] (setting [7]), 2%; in assay [2] (setting [8]), 83% (active); in assay [2] (at 50.0 µM), 99.2% (active). Further, the growth inhibition in assay [3] (setting [7]) was 4%; in assay [3] (setting [8]) it was 87% (active); in assay [3] (at 50.0 µM), 98.9% (active); in assay [4] (setting [7]), -15%; in assay [4] (setting [8]), 97% (active); in assay [4] (at 50.0 µM) it was 98.5% (active). Also, the growth inhibition in assay [5] (setting [7]) is 16%; in assay [5] (setting [8]), 96% (active); in assay [5] (at 50.0 µM), 99.2% (active); in assay [6] (setting [7]), 6%; in assay [6] (setting [8]), 93% (active); in assay [6] (at 50.0 µM), 98.9% (active).
As to `CCc1ccccc1NC(=O)C1=C(C)NC(C)=C(C(=O)Nc2c(CC)cccc2CC)C1c1ccc2c(c1)OCO2` (stereo not given), the growth inhibition in assay [1] (setting [7]) was 30%; in assay [1] (setting [8]) it was 30%; in assay [1] (at 50.0 µM), 89.5% (active); in assay [2] (setting [7]) it was 22%; in assay [2] (setting [8]), 22%; in assay [2] (at 50.0 µM) it was 88.7% (active). For the same molecule, the growth inhibition in assay [3] (setting [7]) is 29%; in assay [3] (setting [8]), 29%; in assay [3] (at 50.0 µM), 89.3% (active); in assay [4] (setting [7]), 15%; in assay [4] (setting [8]), 15%; in assay [4] (at 50.0 µM), 85.8% (active). For the same molecule, the growth inhibition was 24% in assay [5] (setting [7]); 24% in assay [5] (setting [8]); 90.3% (active) in assay [5] (at 50.0 µM); 28% in assay [6] (setting [7]); 28% in assay [6] (setting [8]); 87.7% (active) in assay [6] (at 50.0 µM).
As for `O=S(=O)(O)c1cc2ccccc2c(O)c1N=Nc1ccccc1`, the growth inhibition in assay [1] (setting [7]) is 1%; in assay [1] (setting [8]), 97% (active); in assay [1] (at 50.0 µM), -33.1%; in assay [2] (setting [7]) it was -1%; in assay [2] (setting [8]), 98% (active); in assay [2] (at 50.0 µM) it was -16%. Further, the growth inhibition was 1% in assay [3] (setting [7]); 98% (active) in assay [3] (setting [8]); -3.25% in assay [3] (at 50.0 µM); -16% in assay [4] (setting [7]); 97% (active) in assay [4] (setting [8]); 31.1% in assay [4] (at 50.0 µM). The growth inhibition in assay [5] (setting [7]) is -1%; in assay [5] (setting [8]), 98% (active); in assay [5] (at 50.0 µM), -0.1%; in assay [6] (setting [7]) it was 2%; in assay [6] (setting [8]) it was 98% (active); in assay [6] (at 50.0 µM), 7.6%.
With `COC(=O)c1ccccc1C#Cc1ccccc1C(=O)OC`, the growth inhibition in assay [1] (setting [7]) is -1%; in assay [1] (setting [8]), -1%; in assay [1] (at 50.0 µM) it was 66.8%; in assay [2] (setting [7]) it was -2%; in assay [2] (setting [8]), 2%; in assay [2] (at 50.0 µM), 54.3%. The growth inhibition is -2% in assay [3] (setting [7]); 1% in assay [3] (setting [8]); 89% (active) in assay [3] (at 50.0 µM); -2% in assay [4] (setting [7]); -7% in assay [4] (setting [8]); 12.9% in assay [4] (at 50.0 µM). Also, the growth inhibition in assay [5] (setting [7]) was 3%; in assay [5] (setting [8]), 4%; in assay [5] (at 50.0 µM), 83.5% (active); in assay [6] (setting [7]), -3%; in assay [6] (setting [8]), -5%; in assay [6] (at 50.0 µM), 50%.
As for `Cc1ccc(O)c(Cc2ccccc2Cl)c1`, the growth inhibition in assay [1] (setting [7]) was -2%; in assay [1] (setting [8]) it was 99% (active); in assay [1] (at 50.0 µM), 99.3% (active); in assay [2] (setting [7]), -7%; in assay [2] (setting [8]), 99% (active); in assay [2] (at 50.0 µM), 99.3% (active). For the same molecule, the growth inhibition in assay [3] (setting [7]) was -4%; in assay [3] (setting [8]) it was 98% (active); in assay [3] (at 50.0 µM), 99.5% (active); in assay [4] (setting [7]) it was -19%; in assay [4] (setting [8]), 99% (active); in assay [4] (at 50.0 µM), 99% (active). The growth inhibition is -13% in assay [5] (setting [7]); 99% (active) in assay [5] (setting [8]); 92.7% (active) in assay [5] (at 50.0 µM); -5% in assay [6] (setting [7]); 99% (active) in assay [6] (setting [8]); 99% (active) in assay [6] (at 50.0 µM).
For `COc1ccc(CN=C(N)N)c2ccccc12`, the growth inhibition in assay [1] (setting [7]) was 5%; in assay [1] (setting [8]), 7%; in assay [1] (at 50.0 µM), -29.9%; in assay [2] (setting [7]), 2%; in assay [2] (setting [8]), 5%; in assay [2] (at 50.0 µM), -24.4%. For the same molecule, the growth inhibition in assay [3] (setting [7]) was -6%; in assay [3] (setting [8]) it was -1%; in assay [3] (at 50.0 µM), -15.7%; in assay [4] (setting [7]), 31%; in assay [4] (setting [8]), 31%; in assay [4] (at 50.0 µM), -3%. The growth inhibition was -22% in assay [5] (setting [7]); -23% in assay [5] (setting [8]); -32.5% in assay [5] (at 50.0 µM); 13% in assay [6] (setting [7]); 10% in assay [6] (setting [8]); -5.45% in assay [6] (at 50.0 µM).
